One assay deals with ADIPOR1. The experiment in a line: pooled miR-30 sensor sort-seq; sequence = guide strand. The conditions noted are these: shRNA.
With TAGCAGATAGTCGTTGTCCTTT, the sensor-assay potency score (higher = more potent) is -0.519.

Sequence ATAATTAGAAGAGCAATCCCTG showed a sensor-assay potency score (higher = more potent) of -1.25.

For the sequence TAGTCGTTGTCCTTTAGCCAGT, the sensor-assay potency score (higher = more potent) is -0.984.

TAGACGGTGTGAAAGAGCCAGG displayed a sensor-assay potency score (higher = more potent) of -1.

With TAATTAGAAGAGCAATCCCTGA, the sensor-assay potency score (higher = more potent) was -1.23.

TTATTTTTAAAAGCACTTGGGA had a sensor-assay potency score (higher = more potent) of -0.469.

As to ATGAAGTACATATTTGGTCTGA, the sensor-assay potency score (higher = more potent) is -0.176.

Turning to TAGAAGGAATAATAGAGCCAGG, the sensor-assay potency score (higher = more potent) was -1.35.

TGAATGACAATAGACGGTGTGA yielded a sensor-assay potency score (higher = more potent) of 0.0155.

TCTCTGAATGACAATAGACGGT came in with a sensor-assay potency score (higher = more potent) of -0.907.

Sequence AAACTCTTCCATCTTCTCCATG had a sensor-assay potency score (higher = more potent) of -1.3.

TTGCTCTTCTTCAGCTTTGGGT yielded a sensor-assay potency score (higher = more potent) of -0.543.

A further assay addresses ADORA2B. Described as above. The conditions noted are these: shRNA.
The sequence TTGAAATATACCATGTAGCTCA came in with a sensor-assay potency score (higher = more potent) of 0.0522.

With TAAATATATTTGTCAATCCTTG, the sensor-assay potency score (higher = more potent) is -0.669.

Consider TTAATGTAGATCACCAGCATTA, for which the sensor-assay potency score (higher = more potent) is -1.17.

On to TTTTCCACCATAAACAAGGCAG, for which the sensor-assay potency score (higher = more potent) is -0.459.

TTTATTTTTCCATTGCCTCTAA yielded a sensor-assay potency score (higher = more potent) of 0.2.

In the case of TTGGTGGCACTGTCTTTACTGT, the sensor-assay potency score (higher = more potent) is -1.19.

On to TTTCCTTGTGAGGTGTAGCTAT, for which the sensor-assay potency score (higher = more potent) is -0.397.

Consider TATACCATGTAGCTCATGGGGA, for which the sensor-assay potency score (higher = more potent) was -0.182.

As to TTCATTCGTGGTTCCATCCCAG, the sensor-assay potency score (higher = more potent) was -0.119.

Consider TCCCACTCTTGACATCTGCTTG, for which the sensor-assay potency score (higher = more potent) was -0.99.

Regarding TTAGAATCCATTCAAGCTGTTG, the sensor-assay potency score (higher = more potent) was -0.667.
Also: reference of the scale not given here.
